In PubChem BioAssay (EPA / NIEHS):
The source made the active and inactive calls. Rule for the calls: active = hit-call score of the fitted dose curve at least 0.9, where 1 is the maximum; inactive = score below 0.9.

Assays:
Details in all cases: mRNA level, 48 h; actives raise or lower the signal
[1] = read-out: Ezrin (EZR), EZR (gene 7430); assay: LTEA_HepaRG_EZR: Life Technologies and Expression Analysis (LTEA) Assay for Ezrin (EZR) using HepaRG (AID 2283491)
In short: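 Read-out is EZR transcript level by qRT-PCR, normalized to three housekeeping genes and fitted bidirectionally against the DMSO control. Human HepaRG cells received test chemicals for 48 h at eight half-log concentrations up to 100 uM in 0.5% DMSO.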

[2] = read-out: Cytochrome P450 3A7 (Homo sapiens) (UniProt P24462); assay: LTEA_HepaRG_CYP3A7: Life Technologies and Expression Analysis (LTEA) Assay for CYP3A7 using HepaRG (AID 2283492)
In short: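 Differentiated HepaRG cells in serum-free induction medium exposed 48 h in duplicate to 8-point half-log series from 100 uM top in 0.5% DMSO. CYP3A7 mRNA by qRT-PCR, normalized to ACTB/GAPDH/POLR2A, bidirectional fit versus DMSO.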

CYP3A5 (gene 1577) = assay: LTEA_HepaRG_CYP3A5: Life Technologies and Expression Analysis (LTEA) Assay for CYP3A5 using HepaRG (AID 2283493)
In short: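 HepaRG plated 48 h, switched to serum-free induction medium, chemicals added 48 h (max 100 uM, half-log, 0.5% DMSO). RNA isolated; CYP3A5 by TaqMan qRT-PCR. Gain/loss vs DMSO.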

[3] = read-out: Cytochrome P450 4A22 (Homo sapiens) (UniProt Q5TCH4); assay: LTEA_HepaRG_CYP4A22: Life Technologies and Expression Analysis (LTEA) Assay for Cytochrome P450 4A22 (CYP4A22) using HepaRG (AID 2283495)
In short: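 Differentiated HepaRG cells in serum-free induction medium exposed 48 h in duplicate to eight half-log concentrations up to 100 uM in 0.5% DMSO. CYP4A22 mRNA quantified by TaqMan qRT-PCR, normalized to ACTB, GAPDH and POLR2A; bidirectional fit versus DMSO.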

[4] = read-out: Cytochrome P450 7A1 (Homo sapiens) (UniProt P22680); assay: LTEA_HepaRG_CYP7A1: Life Technologies and Expression Analysis (LTEA) Assay for Cytochrome P450 7A1 (CYP7A1) using HepaRG (AID 2283496)
In short: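 HepaRG cells plated 48 h, then switched to serum-free induction medium and exposed in duplicate for 48 h to 8-point half-log series from 100 uM in 0.5% DMSO. CYP7A1 mRNA by qRT-PCR (TaqMan), normalized to ACTB/GAPDH/POLR2A; bidirectional fit versus DMSO.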

[5] = read-out: Glutathione S-Transferase (GSTA2), GSTA2 (gene 2939); assay: LTEA_HepaRG_GSTA2: Life Technologies and Expression Analysis (LTEA) Assay for Glutathione S-Transferase (GSTA2) using HepaRG (AID 2283497)
In short: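 Differentiated human HepaRG cells were exposed in duplicate for 48 h in serum-free induction medium, 8 points from 100 uM top in half-log steps, 0.5% DMSO. GSTA2 mRNA was measured by TaqMan qRT-PCR, normalized to ACTB, GAPDH and POLR2A; bidirectional fit versus DMSO.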

[6] = read-out: Glutamate-cysteine ligase catalytic (GCLC), GCLC (gene 2729); assay: LTEA_HepaRG_GCLC: Life Technologies and Expression Analysis (LTEA) Assay for Glutamate-cysteine ligase catalytic (GCLC) using HepaRG (AID 2283498)
In short: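 Differentiated HepaRG cells exposed 48 h in serum-free induction medium, eight-point half-log series topping at 100 uM in 0.5% DMSO, duplicates. GCLC mRNA by qRT-PCR normalized to ACTB, GAPDH and POLR2A, fitted bidirectionally versus DMSO.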

[7] = read-out: growth arrest and DNA damage 45 (GADD45G), GADD45G (gene 10912); assay: LTEA_HepaRG_GADD45G: Life Technologies and Expression Analysis (LTEA) Assay for growth arrest and DNA damage 45 (GADD45G) using HepaRG (AID 2283499)
In short: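 Differentiated human HepaRG cells, 48 h post-plating, exposed 48 h in serum-free induction medium to 8 half-log concentrations (top 100 uM, 0.5% DMSO) in duplicate. GADD45G mRNA measured by Fluidigm TaqMan qRT-PCR, normalized to ACTB, GAPDH, POLR2A; bidirectional fit versus DMSO.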

[8] = read-out: Glutamate-cysteine ligase regulatory (GCLM), GCLM (gene 2730); assay: LTEA_HepaRG_GCLM: Life Technologies and Expression Analysis (LTEA) Assay for Glutamate-cysteine ligase regulatory (GCLM) using HepaRG (AID 2283500)
In short: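 Cells were plated, cultured 48 h, switched to serum-free induction medium, then dosed in duplicate for 48 h at eight half-log concentrations up to 100 uM. RNA was then profiled by qRT-PCR; gain or loss versus DMSO was fitted.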

[9] = read-out: Glutathione S-transferase M3 (GSTM3), GSTM3 (gene 2947); assay: LTEA_HepaRG_GSTM3: Life Technologies and Expression Analysis (LTEA) Assay for Glutathione S-transferase M3 (GSTM3) using HepaRG (AID 2283501)
In short: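 Differentiated human HepaRG cells were exposed in duplicate for 48 h in serum-free induction medium, 8 points from 100 uM top in half-log steps, 0.5% DMSO. GSTM3 mRNA was measured by TaqMan qRT-PCR, normalized to ACTB, GAPDH and POLR2A; bidirectional fit versus DMSO.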

[10] = read-out: Hypoxia-inducible factor 1-alpha (Homo sapiens) (UniProt Q16665); assay: LTEA_HepaRG_HIF1A: Life Technologies and Expression Analysis (LTEA) Assay for Hypoxia-inducible factor 1 (HIF1A) Trancription factor using HepaRG (AID 2283503)
In short: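 Differentiated HepaRG cells in serum-free induction medium exposed 48 h, in duplicate, to 8-point half-log series from 100 uM in 0.5% DMSO. HIF1A mRNA measured by TaqMan qRT-PCR, normalized to ACTB/GAPDH/POLR2A, fitted bidirectionally versus DMSO.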

[11] = read-out: 3-Hydroxy-3-Methylglutaryl-CoA Synthase 2 (HMGCS2), HMGCS2 (gene 3158); assay: LTEA_HepaRG_HMGCS2: Life Technologies and Expression Analysis (LTEA) Assay for 3-Hydroxy-3-Methylglutaryl-CoA Synthase 2 (HMGCS2) using HepaRG (AID 2283504)
In short: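 Human HepaRG cells in serum-free induction medium were exposed in duplicate for 48 h to 8-point half-log series from 100 uM top in 0.5% DMSO. HMGCS2 mRNA measured by TaqMan qRT-PCR, normalised to ACTB, GAPDH, POLR2A; bidirectional fit versus DMSO.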

HGF (gene 3082) = assay: LTEA_HepaRG_HGF: Life Technologies and Expression Analysis (LTEA) Assay for Hepatocyte Growth Facto (HGF) using HepaRG (AID 2283505)
In short: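 Differentiated HepaRG cells in serum-free induction medium exposed 48 h in duplicate, 8 half-log concentrations from 100 uM in 0.5% DMSO. HGF mRNA by qRT-PCR, normalised to ACTB, GAPDH, POLR2A; bidirectional fitting.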

[12] = read-out: Insulin Like Growth Factor 1 (IGF1), IGF1 (gene 3479); assay: LTEA_HepaRG_IGF1: Life Technologies and Expression Analysis (LTEA) Assay for Insulin Like Growth Factor 1 (IGF1) using HepaRG (AID 2283506)
In short: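 HepaRG, plated 48 h, then switched to serum-free induction media; test chemical 8-pt half-log from 100 uM (0.5% DMSO), duplicate, 48 h. Lysis in RLT, TaqMan qRT-PCR, norm. ACTB/GAPDH/POLR2A. Bidirectional fit vs DMSO.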

[13] = read-out: Intercellular Adhesion Molecule 1 (ICAM1), ICAM1 (gene 3383); assay: LTEA_HepaRG_ICAM1: Life Technologies and Expression Analysis (LTEA) Assay for Intercellular Adhesion Molecule 1 (ICAM1) using HepaRG (AID 2283507)
In short: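 Differentiated human HepaRG cells in serum-free induction medium exposed 48 h in duplicate to 8 half-log concentrations (top 100 uM, 0.5% DMSO). ICAM1 mRNA quantified by TaqMan qRT-PCR, normalized to ACTB, GAPDH and POLR2A; bidirectional fitting versus DMSO.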

[14] = read-out: Insulin-like growth factor-binding protein 1 (IGFBP1), IGFBP1 (gene 3484); assay: LTEA_HepaRG_IGFBP1: Life Technologies and Expression Analysis (LTEA) Assay for Insulin-like growth factor-binding protein 1 (IGFBP1) using HepaRG (AID 2283508)
In short: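 HepaRG cells, plated 48 h then switched to serum-free induction medium, exposed in duplicate for 48 h to 8-point half-log series from 100 uM in 0.5% DMSO. mRNA measured by qRT-PCR, normalized to ACTB/GAPDH/POLR2A; bidirectional fit versus DMSO.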

[15] = read-out: Interleukin 6 (IL6), IL6 (gene 3569); assay: LTEA_HepaRG_IL6: Life Technologies and Expression Analysis (LTEA) Assay for Interleukin 6 (IL6) using HepaRG (AID 2283509)
In short: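 HepaRG cells exposed in duplicate for 48 h to eight half-log concentrations, top 100 uM, in 0.5% DMSO serum-free induction medium. mRNA measured by qRT-PCR, normalized to ACTB, GAPDH and POLR2A. Bidirectional fit versus DMSO.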

[16] = read-out: Interleukin 6 Receptor (IL6R), IL6R (gene 3570); assay: LTEA_HepaRG_IL6R: Life Technologies and Expression Analysis (LTEA) Assay for Interleukin 6 Receptor (IL6R) using HepaRG (AID 2283510)
In short: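 Readout is IL6R transcript level by TaqMan qRT-PCR, normalized to three housekeeping genes and fitted bidirectionally against 0.5% DMSO controls. Human HepaRG cells received chemicals for 48 h in serum-free induction medium, highest concentration 100 uM.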

[17] = read-out: Fatty Acid-Binding Protein 1 (FABP1), FABP1 (gene 2168); assay: LTEA_HepaRG_FABP1: Life Technologies and Expression Analysis (LTEA) Assay for Fatty Acid-Binding Protein 1 (FABP1) using HepaRG (AID 2283494)
In short: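 Differentiated human HepaRG cells exposed 48 h in serum-free induction medium to eight half-log concentrations up to 100 uM (0.5% DMSO), duplicate. FABP1 mRNA by qRT-PCR, normalised to ACTB, GAPDH, POLR2A; bidirectional fitting against DMSO.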

[18] = read-out: Heat shock 70 kDa protein 1 (HSPA1A), gene 3303; assay: LTEA_HepaRG_HSPA1A: Life Technologies and Expression Analysis (LTEA) Assay for Heat shock 70 kDa protein 1 (HSPA1A) using HepaRG (AID 2283502)
In short: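 Readout is HSPA1A transcript level by microfluidic qRT-PCR, normalized to three housekeeping genes and analysed for gain or loss of signal relative to 0.5% DMSO. Human HepaRG cultures received test chemicals for 48 h at up to 100 uM.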

Measured: AC50

Sequence of Hypoxia-inducible factor 1-alpha (Homo sapiens) (Q16665 whole entry, looked up): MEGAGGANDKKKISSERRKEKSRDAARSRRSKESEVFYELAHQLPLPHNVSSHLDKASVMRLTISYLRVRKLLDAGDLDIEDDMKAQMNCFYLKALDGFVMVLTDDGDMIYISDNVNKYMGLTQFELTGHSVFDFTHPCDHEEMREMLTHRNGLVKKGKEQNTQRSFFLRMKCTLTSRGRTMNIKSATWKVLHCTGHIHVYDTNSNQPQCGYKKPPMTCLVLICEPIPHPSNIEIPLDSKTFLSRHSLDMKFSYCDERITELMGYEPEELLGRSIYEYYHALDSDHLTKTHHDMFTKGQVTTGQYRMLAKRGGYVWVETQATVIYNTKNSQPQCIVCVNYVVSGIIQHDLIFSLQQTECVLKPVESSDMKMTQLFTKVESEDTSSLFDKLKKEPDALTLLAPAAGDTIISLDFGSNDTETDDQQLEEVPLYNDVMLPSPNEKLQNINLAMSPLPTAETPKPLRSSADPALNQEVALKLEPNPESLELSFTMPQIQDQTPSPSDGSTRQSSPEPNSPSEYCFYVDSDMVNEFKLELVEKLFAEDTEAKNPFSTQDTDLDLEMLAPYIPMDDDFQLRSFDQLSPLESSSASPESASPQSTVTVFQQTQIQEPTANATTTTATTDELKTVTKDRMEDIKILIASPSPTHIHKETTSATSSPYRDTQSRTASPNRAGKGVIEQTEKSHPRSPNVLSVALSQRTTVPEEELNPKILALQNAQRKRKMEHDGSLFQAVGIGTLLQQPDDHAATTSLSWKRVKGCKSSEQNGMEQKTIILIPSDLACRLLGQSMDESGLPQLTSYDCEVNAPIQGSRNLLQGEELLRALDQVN
Sequence of Cytochrome P450 3A7 (Homo sapiens) (P24462 whole entry, looked up): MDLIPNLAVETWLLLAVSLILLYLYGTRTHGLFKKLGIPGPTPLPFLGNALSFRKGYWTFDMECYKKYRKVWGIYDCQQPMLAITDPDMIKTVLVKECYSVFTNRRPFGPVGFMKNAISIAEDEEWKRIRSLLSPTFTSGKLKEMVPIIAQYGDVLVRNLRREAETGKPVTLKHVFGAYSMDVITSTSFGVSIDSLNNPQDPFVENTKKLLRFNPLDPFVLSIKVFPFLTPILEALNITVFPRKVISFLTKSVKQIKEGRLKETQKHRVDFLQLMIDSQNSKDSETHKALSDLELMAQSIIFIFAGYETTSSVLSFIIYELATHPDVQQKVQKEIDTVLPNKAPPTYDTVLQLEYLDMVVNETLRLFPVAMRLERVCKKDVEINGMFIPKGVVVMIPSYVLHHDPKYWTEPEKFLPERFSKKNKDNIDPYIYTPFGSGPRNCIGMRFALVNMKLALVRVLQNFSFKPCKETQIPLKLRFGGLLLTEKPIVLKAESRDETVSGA

Cc1ccc(S(=O)(=O)O)cc1C
not listed: [17] | [18]
inactive: all other assays above

O=C1CCCCCN1
not listed: [6] | [15] | [18]
inactive: all other assays above

C[C@](N)(Cc1ccc(O)c(O)c1)C(=O)O
not listed: [6] | [8]
inactive: all other assays above

COC(=O)c1ccccc1O
not listed: [17]
inactive: all other assays above

CC(C)CC(C)(O)C#CC(C)(O)CC(C)C (configuration not stated)
not listed: [3] | [4] | [6] | [15] | [18]
inactive: all other assays above

O=C1CCC(N2C(=O)c3ccccc3C2=O)C(=O)N1 (configuration not stated)
not listed: [6] | [10]
inactive: all other assays above

Cn1c(=O)cc(Oc2ccc(F)cc2F)c2cnc(NCC(C)(C)O)nc21
active: [2] 28.9 µM | CYP3A5 (gene 1577) 50 µM | [7] 9.17 µM | [12] 12.6 µM
not listed: [6] | [8] | [18]
inactive: all other assays above
